What is called AC50 is the concentration at which the activity in the assay is half-maximal.

These results are taken from PubChem BioAssay (EPA / NIEHS).

Inconclusive results are not listed. Some structures have more than one record in an assay (separate samples or runs), and their calls can disagree. Calls of active or inactive are those of the source. How the source made its calls: active means hit-call score of the fitted dose curve at least 0.9, where 1 is the maximum; inconclusive means response in the unintended direction; inactive means score below 0.9.

Peroxisome proliferator-activated receptor gamma (Homo sapiens), sequence (P37231 whole entry, looked up): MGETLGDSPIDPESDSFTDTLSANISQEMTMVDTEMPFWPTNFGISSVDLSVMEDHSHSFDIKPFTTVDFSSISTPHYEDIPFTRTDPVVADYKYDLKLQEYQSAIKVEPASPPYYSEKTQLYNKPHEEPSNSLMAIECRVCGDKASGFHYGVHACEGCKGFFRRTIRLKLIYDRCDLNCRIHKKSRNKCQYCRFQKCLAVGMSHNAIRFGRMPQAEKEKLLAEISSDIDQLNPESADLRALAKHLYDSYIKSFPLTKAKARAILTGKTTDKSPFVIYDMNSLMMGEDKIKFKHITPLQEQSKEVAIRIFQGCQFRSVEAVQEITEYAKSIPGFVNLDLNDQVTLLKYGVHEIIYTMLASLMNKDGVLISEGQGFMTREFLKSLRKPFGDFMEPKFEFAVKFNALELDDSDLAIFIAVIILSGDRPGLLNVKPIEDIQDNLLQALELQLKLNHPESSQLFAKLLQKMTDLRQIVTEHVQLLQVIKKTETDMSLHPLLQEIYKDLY

The target in the experiment is Peroxisome proliferator-activated receptor gamma (Homo sapiens) (UniProt P37231). Put plainly: NVS_NR_hPPARg: NovaScreen (NVS) Nuclear Receptor Binding Assay for human Peroxisome Proliferator-activated Receptor gamma (PPARg) (AID 2283370). The procedure, abridged:
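Cell-free fluorescence polarization binding to human PPARg protein, read 2 h after dosing. Primary screen in duplicate at 25 uM, actives followed in concentration series; loss of signal relative to DMSO scored.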
As to `COP(=O)(NC(C)=O)SC` (stereo not given), the result was inactive.

In the case of `CN(C)[C@@H]1C(=O)C(C(N)=O)=C(O)[C@@]2(O)C(=O)C3=C(O)c4c(O)cccc4[C@@](C)(O)[C@H]3[C@H](O)[C@@H]12`, the AC50 is 20.2 µM (active) and the compound was called inactive.

As for `CC(=NC#N)N(C)Cc1ccc(Cl)nc1`, the compound was classed as inactive.

For `CCOP(=O)(OCC)Oc1cc(C)nc(C(C)C)n1`, the outcome was inactive.

Consider `CCC(=NOC/C=C/Cl)C1=C(O)CC(C2CCOCC2)CC1=O` (stereo not given), for which the compound was classed as inactive.

`O=[N+]([O-])c1cc(C(F)(F)F)c(Cl)c([N+](=O)[O-])c1Nc1ncc(C(F)(F)F)cc1Cl`: the AC50 was 0.319 µM (active).

For `CC(C)[C@H](C(=O)O[C@H](C#N)c1cccc(Oc2ccccc2)c1)c1ccc(Cl)cc1`, the call was inactive.

As to `CCOP(=S)(OCC)OC(Cl)C(Cl)(Cl)Cl` (stereo not given), the call was inactive.

In the case of `CCCOCC(=Nc1ccc(Cl)cc1C(F)(F)F)n1ccnc1`, the AC50 is 17.6 µM (active).

`O=C(O)c1cc(Oc2ccc(C(F)(F)F)cc2Cl)ccc1[N+](=O)[O-]`: the AC50 is 9.58 µM (active).

As for `CCCSP(=O)(OCC)SCCC`, the outcome was inactive.

Regarding `C=C(C)[C@H]1Cc2c(ccc3c2O[C@@H]2COc4cc(OC)c(OC)cc4[C@@H]2C3=O)O1`, the result was inactive.

Take `CC(COc1ccc(Oc2ccccc2)cc1)Oc1ccccn1` (stereo not given): the outcome was inactive.

On to `CCC(CC)Nc1c([N+](=O)[O-])cc(C)c(C)c1[N+](=O)[O-]`, for which the compound was called inactive.
